Experimental findings from PubChem BioAssay AID1347422 (Sanford-Burnham Center for Chemical Genomics, 2020) are described below.

Molecules are shown by their SMILES. In all, about 1,000 compounds were measured (“thermal shift dTm”: median about 0.19, highest 2% from about 1.7 on). The entries come from a sample that favours the highest values as a whole. Active and inactive are the calls of the source.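 The calls were made as follows: active = mean rise in melting temperature of at least 1 degC over same-plate control wells; inactive = below that, where a call was filed.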

Sulfhydryl oxidase 1 (Homo sapiens), sequence (O00391 whole entry, looked up): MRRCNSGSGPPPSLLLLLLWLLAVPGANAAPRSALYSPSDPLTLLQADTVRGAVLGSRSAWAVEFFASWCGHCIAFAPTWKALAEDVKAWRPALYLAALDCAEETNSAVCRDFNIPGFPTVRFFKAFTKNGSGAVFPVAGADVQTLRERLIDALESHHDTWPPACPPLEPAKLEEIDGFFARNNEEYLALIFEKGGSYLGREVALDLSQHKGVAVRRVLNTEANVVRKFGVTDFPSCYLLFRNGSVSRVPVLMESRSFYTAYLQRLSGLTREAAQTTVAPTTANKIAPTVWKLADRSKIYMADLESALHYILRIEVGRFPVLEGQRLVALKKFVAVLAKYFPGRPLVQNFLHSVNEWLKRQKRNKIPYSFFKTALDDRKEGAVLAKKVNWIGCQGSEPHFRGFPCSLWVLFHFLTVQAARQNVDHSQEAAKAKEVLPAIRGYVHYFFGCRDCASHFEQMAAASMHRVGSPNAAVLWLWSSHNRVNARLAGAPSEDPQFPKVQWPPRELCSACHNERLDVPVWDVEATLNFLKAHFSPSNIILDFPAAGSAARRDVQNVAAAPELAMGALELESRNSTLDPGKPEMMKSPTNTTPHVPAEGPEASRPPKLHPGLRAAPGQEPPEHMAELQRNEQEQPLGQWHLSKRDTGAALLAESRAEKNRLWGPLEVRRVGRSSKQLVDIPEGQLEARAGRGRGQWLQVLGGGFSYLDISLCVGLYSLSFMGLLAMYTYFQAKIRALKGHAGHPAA

This experiment has as its target Sulfhydryl oxidase 1 (Homo sapiens) (UniProt O00391). The experiment is described as follows: ligand-induced melting shift of human QSOX1 – biophysical, protein thermal shift, single concentration, QSOX1 inhibitor project, confirmation (AID 1347422).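 Also: dTm is compound Tm minus mean Tm of DMSO-only wells on that plate.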 As to conditions: recombinant hQSOX1 thermal shift, Sypro Orange, at 25 µM, stronger effect = higher value.
As to `CC1CCc2c(sc3ncn(CC(=O)Nc4ccccc4F)c(=O)c23)C1` (stereo not given), the thermal shift dTm amounted to 0.26 °C.
To `FC(F)(F)c1ccccc1NC(=S)Nc1ccc(OCc2ccccc2)cc1` belongs 0.68 °C; to `COc1cccc(C(=O)Nc2nc3ccc(Cl)cc3s2)c1`, 0.62 °C.
The result for `O=C(c1ccncc1)c1ccc(NC(=O)c2cccs2)cc1` reads 0.05 °C; that for `CCCn1c(=O)[nH]c(=O)c2c(-c3cccc4ccccc34)ccnc21`, 0.25 °C; that for `CCCc1cc(=O)[nH]c(N2CCN(Cc3ccc4c(c3)OCO4)CC2)n1`, 0.02 °C.
Regarding `CCc1cc(-c2n[nH]c(C)c2Oc2ccc(F)cc2)c(O)cc1OC`, the thermal shift dTm was 0.02 °C.
For `Cc1ccc(NC(=O)Nc2ccc(S(=O)(=O)Nc3ccccn3)cc2)cc1`, the thermal shift dTm is 2.37 °C (active).
To `COc1ccc2[nH]cc(CCNC(=O)c3ccc(NC(C)=O)cc3)c2c1` belongs 1 °C (active); to `COc1ccc(Cl)cc1NC(=S)Nc1c(C)nn(Cc2c(F)cccc2Cl)c1C`, 0.81 °C; to `O=C(C#Cc1ccccc1)Nc1ccc2c(c1)OCCO2`, 0.24 °C.
As to `Cc1cc(OCCn2cc(C(=S)N3CCOCC3)c3ccccc32)ccc1Cl`, the thermal shift dTm is 0.02 °C.
The result for `COc1ccc(S(=O)(=O)NC(C)C2C3CC4CC(C3)CC2C4)cc1` (stereo not given) reads -0.18 °C (inactive); that for `CCCC(=O)NC(c1ccccc1OC)c1c(OC(=O)COc2ccccc2)ccc2ccccc12` (stereo not given), -0.13 °C (inactive); that for `Cc1ccc(Nc2nc(C3(C)CC4(CC(C)OC4=O)C(=O)O3)cs2)cc1` (stereo not given), 0.11 °C.
For the compound `CCN(CC)C(=O)c1cccc(NC(=O)Nc2ccc(Cl)cc2)c1`, the thermal shift dTm is 0.23 °C.
For the compound `CCSC1=N/C(=C\c2ccc(-c3cccc(Cl)c3)o2)C(=O)S1`, the thermal shift dTm stood at 0.25 °C.
Regarding `Cc1nonc1CC(=O)N1CCc2ccc(NC(=O)Cc3ccccc3F)cc2C1`, the thermal shift dTm came out at 0.29 °C.
The result for `O=C(Nc1ccc(C(F)(F)F)cc1Cl)c1cc([N+](=O)[O-])[nH]n1` reads 1.73 °C (active); that for `CC(NS(=O)(=O)c1ccc(Cl)cc1)C1C2CC3CC(C2)CC1C3` (stereo not given), 0.05 °C; that for `O=C(Nc1n[nH]c(-c2ccccc2)n1)N1CCC2(C=Cc3ccccc32)CC1`, 0.09 °C.
For the compound `CC(=O)Nc1ccc(NC(=O)CCc2nc(-c3ccccc3)no2)cc1`, the thermal shift dTm is 0.14 °C.
With `CC(NC(=O)c1ccc(-c2cc(Cl)ccc2Cl)o1)c1ccccc1` (stereo not given), the thermal shift dTm came to 0.07 °C.
As for `Cc1ccc2[nH]cc(CCNC(=O)c3ccccc3Cl)c2c1`, the thermal shift dTm was -0.13 °C (inactive).
For the compound `O=C(Nc1nc(-c2ccccc2)ns1)N1CCOc2ccc(Cl)cc2C1`, the thermal shift dTm turned out to be 0.23 °C.
The result for `COc1ccc(-c2cc(C(F)(F)F)nc(NCc3cccs3)n2)cc1OC` reads 0.11 °C; that for `CCOc1ccccc1C1C(C#N)=C(N)Oc2cc(N(C)C)ccc21` (stereo not given), 0.29 °C.
Regarding `Fc1ccc(-c2nc(-c3cccs3)c(-c3cccs3)[nH]2)cc1`, the thermal shift dTm was 3.34 °C (active).
On to `CC(=O)Nc1ccc(C(=O)CSc2ccc3ccccc3n2)cc1`, for which the thermal shift dTm is 1.22 °C (active).
To `Cc1nc(N)sc1-c1nnc(Nc2ccccc2)s1` belongs 2.14 °C (active).
On to `COc1cccc(NC(=O)Nc2cc(C)ccc2F)c1`, for which the thermal shift dTm amounted to 0 °C.
The result for `COc1ccccc1C(=O)NC(=S)Nc1ccc(NC(=O)C(C)C)cc1` reads 0.11 °C; that for `Cc1cc(Br)cc(C)c1NC(=O)/C=C/c1ccco1`, 0.52 °C; that for `O=C(NC1CC(=O)N(Cc2cccc3ccccc23)C1)C(=O)c1ccccc1` (stereo not given), 0.23 °C.
On to `NC(=O)c1cn(-c2ccccc2)nc1-c1ccc(-c2ccccc2)cc1`, for which the thermal shift dTm was 0.07 °C.
To `Cc1ccc(NC(=O)Nc2ccc(C)c(F)c2)c(C)c1` belongs 0.56 °C; to `COc1ccc(-c2nnc(Nc3ccc(O)cc3)c3ccccc23)cc1`, 0.15 °C; to `CCOc1ccc(NC(=O)Nc2cc(F)ccc2C)cc1`, 2.14 °C (active).
The result for `COc1ccc2nc(NC(=O)c3ccc(C)o3)sc2c1` reads 0.04 °C; that for `CC(=O)Nc1cccc(C(=O)Nc2ccc(Cl)cc2)c1`, -7.43 °C (inactive); that for `C=CCSC1=N/C(=C\c2ccc(-c3cccc(Cl)c3)o2)C(=O)S1`, 0.63 °C.
As for `COc1ccc(-c2noc(-c3cccc(NC(C)=O)c3)n2)cc1`, the thermal shift dTm was determined as 0.24 °C.
To `CCOc1ccc(NC(=O)Nc2cnccn2)cc1` belongs 0.09 °C; to `COc1ccc2c(c1OC)C(=O)N(c1ccc(Cl)cc1)C2`, 0.81 °C.
For the compound `COc1cc(-c2cccc(-c3ccn[nH]3)c2)ccc1NC(C)=O`, the thermal shift dTm turned out to be 0.14 °C.
